KB-3-1 cytotox – qHTS assay for MDR1-selective chemotherapeutics: Primary screen using the parental adenocarcinoma cell KB-3-1; KB-3-1 viability, CellTiter-Glo ATP luminescence, 72 h; Potency, µM (highest dose often 46.1 µM), usual class: cytotoxic; actives 1.4% (n = 400,000); AID 1347075, 2019; also: % is scaled to controls: 0 for no effect and ±100 for the full control effect; nearly all actives have a fitted effect of over 60% in size
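Parental KB-3-1 viability, qHTS format: 72 h compound exposure, 37 °C; CellTiter-Glo; media-only wells and DMSO plates as controls; concentration-effect fits on corrected data.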
TGFb SMAD3 inh – qHTS for Inhibitors of TGF-b; HepG2 CAGA-GFP TGF-b/SMAD3 reporter, GFP fluorescence, 18 h; TGF-beta stimulated, 500 pg/mL final; actives 1.2% (n = 410,000); Potency, µM (top dose mostly 46.1 µM), for the others: at the highest dose activity, negative = inhibition, actives largely listed as inhibitors; also: % is scaled to controls: 0 for no effect and ±100 for the full control effect; nearly all actives have a fitted effect of over 65% in size
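TGF-beta reporter screen: HEPG2 CAGA-GFP, 1% FBS, 500 pg/mL TGF-beta final, 18 h; per-cell GFP summed per well; curves fitted and categorized by class.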
KB-V1 MDR tox – qHTS assay for MDR1-selective chemotherapeutics: Primary screen using the drug-selected MDR subline cells KB-V1; KB-V1 MDR cells viability, CellTiter-Glo, 72 h; Potency, µM (titrated, usually from 46.1 µM), usual class: cytotoxic; actives 3.4% (n = 400,000); also: % is scaled to controls: 0 for no effect and ±100 for the full control effect; nearly all actives have a fitted effect of over 60% in size
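KB-V1 MDR subline cells in DMEM (phenol-red free, 10% FBS) exposed to compounds in qHTS concentration series for 72 h at 37 degrees C. Viability read by CellTiter-Glo luminescence; concentration-effect curves fitted after normalization and correction.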
HT1080-NT tox – qHTS for induction of synthetic lethality in tumor cells producing 2HG: qHTS for the HT-1080-NT fibrosarcoma cell line; HT-1080-NT fibrosarcoma viability, CellTiter-Glo ATP luminescence, 48 h; Potency, µM (titrated, usually from 46.1 µM), for inactives: at the top dose activity, negative = less viability, hits mostly cytotoxic; actives 1.6% (n = 360,000);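 also: NT is the 2HG producing partner of a matched IDH1 knockdown line; 0% = DMSO-treated cells and -100% = media-only wells without cells; nearly all actives have a fitted effect of over 55% in size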
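HT-1080-NT fibrosarcoma cells (2HG-overproducing), 750 cells/well in RPMI with 5% FBS, dosed after 2 h and incubated 48 h at 37C. CellTiter-Glo luminescence normalized to DMSO and no-cell wells; concentration-response curves fitted and classed.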
HT1080 IDH1KD tx – qHTS for induction of synthetic lethality in tumor cells producing 2HG: qHTS for the HT-1080-IDH1KD cell line. HT-1080 IDH1 knockdown viability, ATP luminescence, 48 h. AID 686971, 2013. actives 2% (n = 360,000). Potency, µM (titrated, usually from 46.1 µM), inactives show top-dose activity, negative = toxicity, actives largely listed as cytotoxic;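 also: 0% = DMSO wells and -100% = cell-free medium wells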
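Cytotoxicity counter-line: IDH1KD HT-1080, 48 h, CellTiter-Glo. Curves classed by r2, magnitude and activity.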
HepG2 viability – qHTS for Inhibitors of TGF-b: Cytotox Counterscreen; Potency, µM (doses to about 46.1 µM), for the others: at the highest dose activity change, negative = cytotoxicity, usual class: cytotoxic; AID 588856, 2011; actives 0.76% (n = 410,000); HepG2 CAGA-GFP viability, ATP luminescence, 18 h
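HepG2 CAGA-GFP cells (1000/well, DMEM with 1% FBS) received compound, then TGF-beta at 500 pg/mL final, and were incubated 18 hours at 37 degrees C. Viability was read by CellTiter-Glo luminescence. Media-only wells were set as complete cell-killing and DMSO as no toxicity.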
Active calls of the source: *; ! = not active in a repeat; [ ] = dose if it differs, or a comment. Hits are enriched below; roughly 6.6% of the tested compounds scored in any of these assays. Calls follow the shape of the dose curve; as a rule, active = well fitted curve in the direction sought with a large enough effect; inconclusive = small, poorly fitted or top-dose-only effect, or another doubt; inactive = no such curve, though single readings can be large; an effect the other way counts as inactive or inconclusive. Potency is read from the fitted curve at half-maximal effect.

Results for COCCNC(=O)CN(CCc1ccccc1)S(=O)(=O)c1ccc(OC)cc1 ?
KB-3-1 cytotox: inactive; TGFb SMAD3 inh: -2%; KB-V1 MDR tox: 18µM*; HT1080-NT tox: -2%; HT1080 IDH1KD tx: 7%; HepG2 viability: -10%

How did COc1cccc(NC(=O)CN(C)C(=O)COc2ccc3ccccc3c2)c1 do in these assays?
KB-3-1 cytotox: inactive; TGFb SMAD3 inh: -1%; KB-V1 MDR tox: 15µM*; HT1080-NT tox: -3%; HT1080 IDH1KD tx: 12%; HepG2 viability: 13%

What do the screens show for `COc1ccccc1N(C1=NCCCS1)S(=O)(=O)c1ccc(C(C)(C)C)cc1`?
KB-3-1 cytotox: inconclusive; TGFb SMAD3 inh: 3%; KB-V1 MDR tox: 23µM*; HT1080-NT tox: -4%; HT1080 IDH1KD tx: -3%; HepG2 viability: -3%

What do the screens show for `CCCNC(=O)C1(C)CCCN(Cc2cc(-c3ccccc3)n(C)n2)C1` (configuration not stated)?
KB-3-1 cytotox: inactive; TGFb SMAD3 inh: 8%; KB-V1 MDR tox: inactive; HT1080-NT tox: 17%; HT1080 IDH1KD tx: 7%; HepG2 viability: -16%

Results for COc1cc(-c2noc(C)c2C#Cc2ccc(N)cc2)cc(OC)c1OC ?
KB-3-1 cytotox: 0.82µM*!; TGFb SMAD3 inh: 10µM*; KB-V1 MDR tox: 1.3µM*!; HT1080-NT tox: 0.82µM*; HT1080 IDH1KD tx: 0.65µM*; HepG2 viability: 0%

Results for CNC(=S)NNC(=O)c1cccn(Cc2ccc(Cl)c(Cl)c2)c1=O ?
KB-3-1 cytotox: inactive; TGFb SMAD3 inh: -14%; KB-V1 MDR tox: inconclusive; HT1080-NT tox: 11%; HT1080 IDH1KD tx: -20%; HepG2 viability: 2%

Results for CCn1c(CC(=O)Nc2cccc(OC)c2)nnc1SCC(=O)N1CCN(c2ccccc2)CC1 ?
KB-3-1 cytotox: inactive; TGFb SMAD3 inh: -25%; KB-V1 MDR tox: inactive; HT1080-NT tox: 1%; HT1080 IDH1KD tx: 7%; HepG2 viability: 0%

How did C=CCn1c(NC(=O)c2ccc(C)cc2)c(C#N)sc1=N do in these assays?
KB-3-1 cytotox: 5.2µM*; TGFb SMAD3 inh: -25%; KB-V1 MDR tox: 1.3µM*; HT1080-NT tox: 19%; HT1080 IDH1KD tx: inconclusive; HepG2 viability: 7%

What do the screens show for `O=[N+]([O-])c1ccc(NN=Cc2ccc(O)cc2)nc1`?
KB-3-1 cytotox: inactive; TGFb SMAD3 inh: 14%; KB-V1 MDR tox: inactive; HT1080-NT tox: 1%; HT1080 IDH1KD tx: -4%; HepG2 viability: 0%

Results for COC(=O)[C@@]12C[C@@H](CC(=O)NCc3ccccc3)C(=O)N(Cc3cccc4ccccc34)C1=CCC(C)(C)C2 ?
KB-3-1 cytotox: inactive; KB-V1 MDR tox: inconclusive; HT1080-NT tox: inconclusive; HT1080 IDH1KD tx: inconclusive

What do the screens show for `Cc1ccc(-n2c(=O)c3ccc(C(=O)NCc4ccccc4Cl)cc3n(CC(=O)Nc3cccc(F)c3)c2=O)cc1`?
KB-3-1 cytotox: inactive; TGFb SMAD3 inh: -14%; KB-V1 MDR tox: inconclusive; HepG2 viability: -3%

Results for O=C(Nc1ncc([N+](=O)[O-])s1)c1ccc2c(c1)OCO2 ?
KB-3-1 cytotox: 23µM*; TGFb SMAD3 inh: inconclusive; KB-V1 MDR tox: inconclusive; HT1080-NT tox: 15µM*; HT1080 IDH1KD tx: 16µM*; HepG2 viability: -64%

Results for CC(=O)OCC(NC(=O)C(Cc1ccccc1)NC(=O)OC(C)(C)C)C1OC(n2cc(C)c(=O)[nH]c2=O)C(OC(C)=O)C1OC(C)=O (configuration not stated) ?
TGFb SMAD3 inh: -10%; HepG2 viability: -1%

What do the screens show for `CC1CN(C(=O)N2CCC(C(=O)NCc3ccccc3F)CC2)c2cc(Cl)ccc2O1` (configuration not stated)?
KB-3-1 cytotox: inactive; TGFb SMAD3 inh: -15%; KB-V1 MDR tox: inactive; HepG2 viability: -29%

What do the screens show for `CCS(=O)(=O)N1Cc2ccccc2CC1C(=O)NCC12CC3CC(CC(C3)C1)C2` (configuration not stated)?
KB-3-1 cytotox: inactive; TGFb SMAD3 inh: -13%; KB-V1 MDR tox: 23µM*; HT1080-NT tox: -1%; HT1080 IDH1KD tx: -14%; HepG2 viability: -9%

How did COc1cccc2sc(N(Cc3cccnc3)C(=O)Cc3ccccc3)nc12 do in these assays?
KB-3-1 cytotox: inactive; TGFb SMAD3 inh: inconclusive; KB-V1 MDR tox: inactive; HepG2 viability: -21%

How did CCCNc1nc(-c2ccccc2)c(C(=O)OCC)cc1C#N do in these assays?
KB-3-1 cytotox: inconclusive; TGFb SMAD3 inh: -47%; KB-V1 MDR tox: inactive; HT1080-NT tox: inconclusive; HT1080 IDH1KD tx: inconclusive; HepG2 viability: 5%

How did CCOC(=O)c1ccc([N+](=O)[O-])c(CS(=O)(=O)c2ccc(Cl)cc2)c1 do in these assays?
KB-3-1 cytotox: inactive; TGFb SMAD3 inh: -4%; KB-V1 MDR tox: inactive; HT1080-NT tox: -7%; HT1080 IDH1KD tx: 0%; HepG2 viability: -8%

How did CN(C)S(=O)(=O)c1cccc(C(=O)Nc2ccc(C(=O)Nc3cccc(S(N)(=O)=O)c3)cc2)c1 do in these assays?
KB-3-1 cytotox: inactive; TGFb SMAD3 inh: -16%; KB-V1 MDR tox: inactive; HT1080-NT tox: 0%; HT1080 IDH1KD tx: 1%; HepG2 viability: -14%

Results for Cc1cccc(N2CCN(C(=O)CCc3c(C)nc4c(c3C)c(=O)n(C)c(=O)n4C)CC2)c1C ?
KB-3-1 cytotox: inactive; TGFb SMAD3 inh: inconclusive; KB-V1 MDR tox: inconclusive; HepG2 viability: -5%

Results for O=C(CCCn1ccc2cc(S(=O)(=O)N3CCCC3)ccc21)NCc1ccc(Cl)cc1 ?
TGFb SMAD3 inh: inconclusive; HepG2 viability: -27%

How did O=S(=O)(NCC(c1ccccc1)N1CCNCC1)c1ccc(Cl)cc1 (configuration not stated) do in these assays?
KB-3-1 cytotox: inconclusive; TGFb SMAD3 inh: 13µM*; KB-V1 MDR tox: inconclusive; HT1080-NT tox: inconclusive; HT1080 IDH1KD tx: -17%; HepG2 viability: -101%

What do the screens show for `CCN(CC)C(=O)c1cccc(-c2csc(C(O)c3ccc(OC)cc3)n2)c1` (configuration not stated)?
KB-3-1 cytotox: inconclusive; TGFb SMAD3 inh: -5%; KB-V1 MDR tox: 18µM*; HT1080-NT tox: -13%; HT1080 IDH1KD tx: inconclusive; HepG2 viability: -2%

How did Cc1ccc(CN2C(=O)C3(SCC(=O)N3c3ccc(C)c(C)c3)c3ccccc32)cc1 (configuration not stated) do in these assays?
KB-3-1 cytotox: 21µM*; TGFb SMAD3 inh: inconclusive; KB-V1 MDR tox: 18µM*; HepG2 viability: -23%

Results for Cc1nn(CCc2nn[nH]n2)c2nc(-c3ccc(C4CCCCC4)cc3)cc(C(F)(F)F)c12 ?
KB-3-1 cytotox: inactive; TGFb SMAD3 inh: inconclusive; KB-V1 MDR tox: inactive; HT1080-NT tox: 23µM*; HT1080 IDH1KD tx: inconclusive; HepG2 viability: -9%
